Measurements reported in the antibiotic and cytotoxicity screens of Wong et al. (2023).
Hit rate of the full screen: of about 39,000 compounds, about 3,300 (8.5%) were called active. The sample as a whole holds a higher share of actives than the screen did.

test system: HepG2; experiment: cytotoxicity call (relative viability < 0.9); conditions: 10 µM

Row | Compound | cytotoxicity call
1 | O=C1OC2(c3ccc(O)cc3Oc3cc(O)ccc32)c2ccccc21 | inactive
2 | O=c1[nH]c2cc(C(F)(F)F)c(N3CCOCC3)cc2n(CP(=O)(O)O)c1=O | inactive
3 | O=C1c2ccccc2[C@@]2(Cc3ccccc3N(CC(F)(F)F)C2=O)[C@H](c2ccc(CO)cc2)N1Cc1ccccc1 | inactive
4 | CC(C)NC(=O)Nc1ccc2c(c1)C(=O)N([C@H](C)CO)C[C@H](C)[C@H](CN(C)C(=O)Nc1ccc(C(F)(F)F)cc1)OCCCC[C@H](C)O2 | inactive
5 | CN1CCN(CCO)CC1 | inactive
6 | COc1ccccc1C#Cc1cnc2c(c1)C(=O)N([C@@H](C)CO)C[C@@H](C)[C@@H](CN(C)S(=O)(=O)c1cn(C)cn1)O2 | inactive
7 | C[C@@H]1CN([C@@H](C)CO)C(=O)c2cc(NC(=O)Nc3ccccc3)ccc2O[C@@H](C)CCCCO[C@H]1CN(C)S(=O)(=O)c1ccc(Cl)cc1 | active
8 | Cc1ccc2sc(N(CCCN(C)C)C(=O)c3ccc(S(=O)(=O)N(C)C4CCCCC4)cc3)nc2c1C | active
9 | C[C@H]1CCCCO[C@H](CN(C)C(=O)Nc2ccccc2)[C@@H](C)CN([C@@H](C)CO)C(=O)c2cc(NC(=O)C3CCCCC3)ccc2O1 | inactive
10 | C[C@H](CO)N1C[C@H](C)[C@@H](CN(C)Cc2ccc(C(F)(F)F)cc2)Oc2c(NC(=O)NC3CCCCC3)cccc2C1=O | inactive
11 | C[C@@H]1CN([C@@H](C)CO)C(=O)Cc2cc(NC(=O)Nc3ccc(C(F)(F)F)cc3)ccc2O[C@H]1CN(C)Cc1ccc(-c2ccccc2)cc1 | active
12 | Cc1cc(C(=O)Nc2cccc3c2O[C@H](CN(C)Cc2ccccc2)[C@H](C)CN([C@@H](C)CO)C3=O)n(C)n1 | inactive
13 | COC1=CC(=O)C(O)=CC1=CC=Cc1ccccc1 | active
14 | CCN(CC)CCNC(=O)c1c(C)[nH]c(/C=C2/C(=O)Nc3ccc(-c4csc(-c5ccccc5)n4)cc32)c1C | active
15 | CN1CCN(C(=O)[C@H]2[C@H](CO)[C@H]3Cn4c(cccc4=O)[C@@H]2N3S(=O)(=O)c2ccccc2F)CC1 | inactive
16 | Cc1noc(C)c1NC(=O)Nc1ccc2c(c1)C(=O)N([C@H](C)CO)C[C@H](C)[C@@H](CN(C)Cc1ccccc1)OCCCC[C@H](C)O2 | inactive
17 | O=C(Nc1ccc(C(F)(F)F)cc1)Nc1ccc2c(c1)[C@H]1C[C@@H](CC(=O)N3CCc4ccccc4C3)O[C@H](CO)[C@H]1O2 | active
18 | COc1ccc(S(=O)(=O)Nc2ccc3c(c2)C(=O)N(C)C[C@@H](OC)[C@H](C)CN(C(=O)NC(C)C)[C@H](C)CO3)cc1 | inactive
19 | Cc1ccc(S(=O)(=O)N(C)C[C@@H]2OCCCC[C@H](C)Oc3ccc(NC(=O)Nc4ccccc4)cc3C(=O)N([C@@H](C)CO)C[C@H]2C)cc1 | inactive
